Among the data in the supplement of paper PMC10849652 are log2 fold change values, retold here.

The full data set covers some 8,800 targets. This sample favours those with a hit. About 0.5% of all pairs of compound and target were hits. Values without a mark were called inactive.

Sequence of UniProt Q6ZRR7 (Q6ZRR7 whole entry, looked up): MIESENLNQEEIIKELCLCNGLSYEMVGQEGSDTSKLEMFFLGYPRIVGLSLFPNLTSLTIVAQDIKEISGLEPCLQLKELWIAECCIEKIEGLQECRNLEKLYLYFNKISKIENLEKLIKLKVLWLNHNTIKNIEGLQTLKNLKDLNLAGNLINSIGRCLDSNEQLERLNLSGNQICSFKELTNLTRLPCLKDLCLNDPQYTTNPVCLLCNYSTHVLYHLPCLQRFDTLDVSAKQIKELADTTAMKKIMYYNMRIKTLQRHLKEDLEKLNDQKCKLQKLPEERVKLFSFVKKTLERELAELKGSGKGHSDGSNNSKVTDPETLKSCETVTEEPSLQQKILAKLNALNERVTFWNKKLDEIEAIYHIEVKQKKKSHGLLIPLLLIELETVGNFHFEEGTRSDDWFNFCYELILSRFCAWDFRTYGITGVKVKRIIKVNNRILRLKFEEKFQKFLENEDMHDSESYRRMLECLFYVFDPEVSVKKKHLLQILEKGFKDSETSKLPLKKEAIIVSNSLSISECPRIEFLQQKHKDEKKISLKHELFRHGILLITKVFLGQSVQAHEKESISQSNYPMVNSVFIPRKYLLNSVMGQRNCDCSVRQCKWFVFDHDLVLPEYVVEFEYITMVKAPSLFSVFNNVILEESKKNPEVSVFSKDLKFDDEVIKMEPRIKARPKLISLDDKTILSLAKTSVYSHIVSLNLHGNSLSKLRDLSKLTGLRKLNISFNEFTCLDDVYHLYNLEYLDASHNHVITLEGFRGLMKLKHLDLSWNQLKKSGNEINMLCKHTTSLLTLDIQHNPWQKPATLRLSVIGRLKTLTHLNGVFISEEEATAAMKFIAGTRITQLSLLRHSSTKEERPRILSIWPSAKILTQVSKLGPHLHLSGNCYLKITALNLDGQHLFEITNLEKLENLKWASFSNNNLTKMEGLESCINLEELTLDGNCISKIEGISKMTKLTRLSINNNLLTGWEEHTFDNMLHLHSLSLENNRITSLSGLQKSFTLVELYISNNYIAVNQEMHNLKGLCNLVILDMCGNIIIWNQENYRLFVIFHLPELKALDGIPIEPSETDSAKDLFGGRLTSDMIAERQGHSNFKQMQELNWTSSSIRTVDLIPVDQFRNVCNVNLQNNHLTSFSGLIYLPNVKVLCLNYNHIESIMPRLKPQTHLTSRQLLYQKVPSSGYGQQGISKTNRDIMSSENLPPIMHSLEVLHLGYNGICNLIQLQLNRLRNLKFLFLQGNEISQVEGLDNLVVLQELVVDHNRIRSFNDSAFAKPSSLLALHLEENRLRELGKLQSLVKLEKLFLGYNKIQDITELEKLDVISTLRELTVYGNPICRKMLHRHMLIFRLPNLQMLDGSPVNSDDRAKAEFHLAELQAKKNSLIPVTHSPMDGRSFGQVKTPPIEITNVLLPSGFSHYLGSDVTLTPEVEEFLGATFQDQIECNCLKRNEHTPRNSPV
Sequence of UniProt Q16553 (Q16553 whole entry, looked up): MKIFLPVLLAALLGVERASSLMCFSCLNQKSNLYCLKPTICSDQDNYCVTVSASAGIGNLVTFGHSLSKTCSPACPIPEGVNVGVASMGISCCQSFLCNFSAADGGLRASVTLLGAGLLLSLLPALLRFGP
Sequence of UniProt Q9H204 (Q9H204 whole entry, looked up): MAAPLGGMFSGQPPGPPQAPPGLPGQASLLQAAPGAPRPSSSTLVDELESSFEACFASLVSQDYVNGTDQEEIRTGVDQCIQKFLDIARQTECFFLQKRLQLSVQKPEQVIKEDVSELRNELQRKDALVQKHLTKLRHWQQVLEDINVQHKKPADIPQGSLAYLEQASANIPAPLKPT
Sequence of UniProt Q13164 (Q13164 whole entry, looked up): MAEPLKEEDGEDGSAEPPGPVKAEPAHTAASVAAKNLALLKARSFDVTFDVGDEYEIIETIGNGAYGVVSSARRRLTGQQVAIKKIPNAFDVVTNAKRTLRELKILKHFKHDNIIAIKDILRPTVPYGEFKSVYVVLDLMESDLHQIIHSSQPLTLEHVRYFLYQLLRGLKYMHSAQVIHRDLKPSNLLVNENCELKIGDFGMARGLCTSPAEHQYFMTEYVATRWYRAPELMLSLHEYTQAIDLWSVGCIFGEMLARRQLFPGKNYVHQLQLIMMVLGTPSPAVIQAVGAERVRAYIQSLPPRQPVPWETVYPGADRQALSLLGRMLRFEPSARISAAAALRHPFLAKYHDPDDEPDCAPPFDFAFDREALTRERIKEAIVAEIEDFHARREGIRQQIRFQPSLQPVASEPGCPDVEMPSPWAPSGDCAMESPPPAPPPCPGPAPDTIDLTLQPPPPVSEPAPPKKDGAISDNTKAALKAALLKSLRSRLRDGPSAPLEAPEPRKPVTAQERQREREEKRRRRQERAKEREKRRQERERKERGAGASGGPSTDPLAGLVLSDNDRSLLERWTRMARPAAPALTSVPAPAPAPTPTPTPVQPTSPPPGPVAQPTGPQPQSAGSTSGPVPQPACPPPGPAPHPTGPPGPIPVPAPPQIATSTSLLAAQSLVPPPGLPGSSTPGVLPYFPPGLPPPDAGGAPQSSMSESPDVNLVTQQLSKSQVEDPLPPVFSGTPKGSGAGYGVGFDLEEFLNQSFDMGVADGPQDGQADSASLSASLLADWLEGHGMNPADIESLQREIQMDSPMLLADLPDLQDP
Sequence of UniProt Q9UBG0 (Q9UBG0 whole entry, looked up): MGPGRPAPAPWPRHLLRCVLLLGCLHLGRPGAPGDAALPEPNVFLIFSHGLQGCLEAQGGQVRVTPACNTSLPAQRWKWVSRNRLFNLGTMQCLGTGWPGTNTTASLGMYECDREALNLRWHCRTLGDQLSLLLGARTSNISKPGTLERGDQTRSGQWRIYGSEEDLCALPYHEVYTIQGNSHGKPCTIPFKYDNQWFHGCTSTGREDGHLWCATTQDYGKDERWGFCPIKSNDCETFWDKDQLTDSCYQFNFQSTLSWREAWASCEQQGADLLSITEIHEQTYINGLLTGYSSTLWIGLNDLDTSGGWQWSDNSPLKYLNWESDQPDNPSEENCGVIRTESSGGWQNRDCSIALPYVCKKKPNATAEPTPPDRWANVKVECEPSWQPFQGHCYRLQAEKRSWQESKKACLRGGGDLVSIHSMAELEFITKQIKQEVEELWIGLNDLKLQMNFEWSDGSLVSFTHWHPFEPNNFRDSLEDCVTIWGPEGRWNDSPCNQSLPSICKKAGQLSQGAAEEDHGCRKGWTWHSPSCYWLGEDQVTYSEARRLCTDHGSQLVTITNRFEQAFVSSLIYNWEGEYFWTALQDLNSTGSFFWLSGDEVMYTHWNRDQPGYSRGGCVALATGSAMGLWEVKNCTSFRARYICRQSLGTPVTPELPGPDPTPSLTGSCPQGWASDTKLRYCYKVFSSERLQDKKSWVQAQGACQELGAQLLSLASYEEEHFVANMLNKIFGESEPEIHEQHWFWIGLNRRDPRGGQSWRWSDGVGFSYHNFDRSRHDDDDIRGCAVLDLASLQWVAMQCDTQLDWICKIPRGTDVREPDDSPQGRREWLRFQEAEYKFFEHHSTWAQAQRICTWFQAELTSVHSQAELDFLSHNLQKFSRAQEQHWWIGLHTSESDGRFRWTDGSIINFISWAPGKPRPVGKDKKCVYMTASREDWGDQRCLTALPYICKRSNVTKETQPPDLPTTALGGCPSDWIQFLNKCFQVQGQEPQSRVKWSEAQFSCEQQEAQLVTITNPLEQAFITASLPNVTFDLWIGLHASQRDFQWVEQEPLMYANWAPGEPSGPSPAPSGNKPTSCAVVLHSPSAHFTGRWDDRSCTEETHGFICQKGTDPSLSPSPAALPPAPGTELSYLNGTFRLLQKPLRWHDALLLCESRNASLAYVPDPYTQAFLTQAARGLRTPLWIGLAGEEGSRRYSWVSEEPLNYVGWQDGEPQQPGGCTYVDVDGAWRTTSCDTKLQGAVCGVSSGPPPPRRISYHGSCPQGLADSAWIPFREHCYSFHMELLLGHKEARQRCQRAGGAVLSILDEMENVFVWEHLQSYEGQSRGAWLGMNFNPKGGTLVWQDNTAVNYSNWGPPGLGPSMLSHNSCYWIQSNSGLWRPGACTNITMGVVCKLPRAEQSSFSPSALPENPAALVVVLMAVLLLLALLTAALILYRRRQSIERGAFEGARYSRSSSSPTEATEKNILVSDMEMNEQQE
Sequence of UniProt Q8WXB1 (Q8WXB1 whole entry, looked up): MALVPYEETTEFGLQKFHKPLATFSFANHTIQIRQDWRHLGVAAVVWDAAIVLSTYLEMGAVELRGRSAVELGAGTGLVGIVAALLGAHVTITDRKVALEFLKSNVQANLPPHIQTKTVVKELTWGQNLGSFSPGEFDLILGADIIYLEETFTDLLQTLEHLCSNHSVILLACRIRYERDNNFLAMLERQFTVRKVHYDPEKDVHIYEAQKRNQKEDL
Sequence of UniProt O15243 (O15243 whole entry, looked up): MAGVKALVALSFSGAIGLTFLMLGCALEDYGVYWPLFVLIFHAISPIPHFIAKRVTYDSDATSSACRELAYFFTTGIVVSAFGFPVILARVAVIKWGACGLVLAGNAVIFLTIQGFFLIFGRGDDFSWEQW
Sequence of UniProt P83369 (P83369 whole entry, looked up): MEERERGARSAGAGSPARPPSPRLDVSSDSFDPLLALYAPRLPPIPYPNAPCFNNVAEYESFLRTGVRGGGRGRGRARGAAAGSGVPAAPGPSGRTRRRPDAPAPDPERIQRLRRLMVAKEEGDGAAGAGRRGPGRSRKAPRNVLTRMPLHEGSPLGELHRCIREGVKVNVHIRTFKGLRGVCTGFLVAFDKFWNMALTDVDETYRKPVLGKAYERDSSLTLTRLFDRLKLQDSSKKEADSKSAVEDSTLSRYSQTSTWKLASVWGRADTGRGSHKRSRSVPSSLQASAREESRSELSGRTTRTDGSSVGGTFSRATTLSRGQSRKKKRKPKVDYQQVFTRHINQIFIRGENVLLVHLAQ

Compound in the experiment: CN1CC[C@H](c2c(O)cc(O)c3c(=O)cc(-c4ccccc4Cl)oc23)[C@H](O)C1 [alvocidib]
As to the kind of experiment: log2 fold change, soluble protein after heating vs DMSO (PISA); higher = thermal stabilisation; K562 lysate, 10 uM; active = over 0.2 and 3.5 SD of the protein, either way, in both replicates (recomputed). In short, it runs like this:
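K562 pellets were dounce-homogenised in PBS pH 7.4 containing 1 mM MgCl2, and the crude extract, at 1 mg/mL protein, was exposed to 10 μM compound for 30 min. Aliquots were heated for 3 min across 48°C-58°C, pooled, brought to 0.5% NP-40 at 4°C and spun at 21,000xg for 90 min, with the supernatant taken as soluble protein. TMTpro 16plex LC-MS/MS with equalised channel sums quantified that protein. Values are log-two fold changes in thermal stability relative to solvent controls, taken from duplicates.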
LGALS3BP (UniProt Q08380): the log2 fold change was -0.187.

Take MRPL22 (UniProt Q9NWU5): the log2 fold change was 0.018.

For the target LEPROT (UniProt O15243), the log2 fold change was 0.006.

In the case of KIF2A isoform 2 (UniProt O00139), the log2 fold change was 0.153.

For KIFC3 isoform 6 (UniProt Q9BVG8), the log2 fold change is -0.786 (active).

With LSM11 (UniProt P83369), the log2 fold change is 0.134.

For MRC2 (UniProt Q9UBG0), the log2 fold change was 0.04.

On to MARCHF6 (UniProt O60337), for which the log2 fold change is 0.07.

Regarding LRRC9 (UniProt Q6ZRR7), the log2 fold change is 0.911.

Take MCUB (UniProt Q9NWR8): the log2 fold change is 0.019.

On to MMS22L (UniProt Q6ZRQ5), for which the log2 fold change was 0.068.

As for LIMK1 (UniProt P53667), the log2 fold change was -0.135.

On to MEGF8 (UniProt Q7Z7M0), for which the log2 fold change is 0.03.

Regarding LY6E (UniProt Q16553), the log2 fold change is -0.726.

As to MED28 (UniProt Q9H204), the log2 fold change is -0.292.

As for MME (UniProt P08473), the log2 fold change is -0.01.

For LRRC7 (UniProt Q96NW7), the log2 fold change is 0.069.

For MAPK7 (UniProt Q13164), the log2 fold change is 0.069.

As for METTL21A (UniProt Q8WXB1), the log2 fold change was 0.009.
